This is an account of results in publication PMC7862700, “An all-to-all approach to the identification of sequence-specific readers for epigenetic DNA modifications on cytosine”.

Assay in all cases: DAPPL (digital affinity profiling via proximity ligation, sequencing); 10 mM Tris-HCl pH 7.5, 50 mM NaCl, 1 mM DTT, 4% glycerol, room temperature, 30 min; GST-TFs on glutathione beads, 16-mer random dsDNA library, 0.1% formaldehyde crosslink after washing; high values mean tight binding
Assay [1] addresses T1, FLI1 (Homo sapiens, UniProt Q01543 1-452).
T1 sequence: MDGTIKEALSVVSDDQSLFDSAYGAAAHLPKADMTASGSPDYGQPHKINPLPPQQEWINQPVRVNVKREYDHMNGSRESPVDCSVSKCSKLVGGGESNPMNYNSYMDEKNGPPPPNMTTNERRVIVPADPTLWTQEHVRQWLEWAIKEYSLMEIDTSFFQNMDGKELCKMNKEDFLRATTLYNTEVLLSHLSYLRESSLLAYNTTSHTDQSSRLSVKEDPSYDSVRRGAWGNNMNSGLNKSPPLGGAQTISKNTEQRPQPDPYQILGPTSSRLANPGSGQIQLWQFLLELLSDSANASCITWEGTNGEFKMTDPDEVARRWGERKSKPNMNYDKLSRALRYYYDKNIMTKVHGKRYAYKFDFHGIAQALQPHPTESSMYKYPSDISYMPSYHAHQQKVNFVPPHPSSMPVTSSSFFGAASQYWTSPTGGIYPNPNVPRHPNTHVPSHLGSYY
To be noted: protein: recombinant; tags: N-terminal GST; dsDNA, one strand shown. A digest of the protocol: (§1)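 Beads coated with glutathione captured GST-fused human transcription factors that had been expressed in yeast, and the factors were then given DNA barcodes and pooled with a tag-only sample. The pools were incubated with 200 nmole of a random double-stranded 16-mer DNA library in Tris/NaCl/DTT/glycerol buffer for 30 min at room temperature, washed, crosslinked with 0.1% formaldehyde and proximity-ligated with BsaI/T4 ligase at 37 °C for 1 h. PCR amplification and Illumina NextSeq500 sequencing came last. Binding signal is each hexamer's read frequency for a factor divided by its frequency for the tag-only sample.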

Assay [2] deals with T2, ELK1 (Homo sapiens, UniProt P19419 1-428).
T2 sequence: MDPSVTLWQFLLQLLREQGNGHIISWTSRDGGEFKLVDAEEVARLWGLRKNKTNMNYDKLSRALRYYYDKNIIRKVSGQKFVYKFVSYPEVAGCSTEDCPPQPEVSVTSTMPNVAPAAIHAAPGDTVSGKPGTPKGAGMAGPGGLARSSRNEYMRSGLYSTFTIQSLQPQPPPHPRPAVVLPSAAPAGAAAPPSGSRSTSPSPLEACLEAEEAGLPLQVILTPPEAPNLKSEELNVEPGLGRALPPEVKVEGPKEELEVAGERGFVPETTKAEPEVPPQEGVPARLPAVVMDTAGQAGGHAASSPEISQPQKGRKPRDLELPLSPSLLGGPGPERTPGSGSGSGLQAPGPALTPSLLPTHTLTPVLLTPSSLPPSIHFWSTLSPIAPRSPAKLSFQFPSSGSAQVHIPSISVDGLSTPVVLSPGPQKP
Conditions: protein: recombinant; tags: N-terminal GST; dsDNA, one strand shown. A digest of the protocol: as §1

Assay [3] has as its target T3, GABPA (Homo sapiens, UniProt Q06546 1-454).
T3 sequence: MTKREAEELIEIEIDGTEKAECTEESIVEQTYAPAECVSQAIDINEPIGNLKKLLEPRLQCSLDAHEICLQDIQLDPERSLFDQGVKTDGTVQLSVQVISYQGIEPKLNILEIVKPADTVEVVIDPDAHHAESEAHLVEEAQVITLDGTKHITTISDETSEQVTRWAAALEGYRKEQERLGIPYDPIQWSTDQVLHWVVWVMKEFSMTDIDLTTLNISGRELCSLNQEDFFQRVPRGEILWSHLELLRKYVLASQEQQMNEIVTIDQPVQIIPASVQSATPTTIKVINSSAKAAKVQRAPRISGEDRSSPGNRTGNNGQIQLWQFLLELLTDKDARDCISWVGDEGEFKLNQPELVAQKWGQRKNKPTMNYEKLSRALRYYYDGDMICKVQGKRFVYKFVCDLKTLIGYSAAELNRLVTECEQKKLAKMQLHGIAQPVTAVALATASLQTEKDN
Conditions: protein: recombinant; tags: N-terminal GST; dsDNA, one strand shown. In a few lines: as §1

The target of assay [4] is T4, ERG (Homo sapiens, UniProt P11308 1-479).
T4 sequence: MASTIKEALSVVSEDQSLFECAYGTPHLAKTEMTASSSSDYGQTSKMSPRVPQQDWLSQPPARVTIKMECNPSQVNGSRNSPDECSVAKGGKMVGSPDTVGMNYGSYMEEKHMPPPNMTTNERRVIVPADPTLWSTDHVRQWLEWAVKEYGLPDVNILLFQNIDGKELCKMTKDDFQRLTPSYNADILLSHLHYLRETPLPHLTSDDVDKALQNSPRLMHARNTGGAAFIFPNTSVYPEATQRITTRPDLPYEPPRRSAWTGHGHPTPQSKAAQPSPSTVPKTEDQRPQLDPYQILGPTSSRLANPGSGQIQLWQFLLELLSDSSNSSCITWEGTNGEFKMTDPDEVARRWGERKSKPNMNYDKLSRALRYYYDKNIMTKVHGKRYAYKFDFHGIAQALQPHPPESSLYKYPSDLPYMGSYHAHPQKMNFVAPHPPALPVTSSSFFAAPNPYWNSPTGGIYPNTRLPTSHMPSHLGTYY
To be noted: protein: recombinant; tags: N-terminal GST; dsDNA, one strand shown. A digest of the protocol:
as §1

Assay [5] deals with ELF1 (Homo sapiens, UniProt P32519 1-619). Conditions: protein: recombinant; tags: N-terminal GST; dsDNA, one strand shown. In a few lines:
as §1

Assay [6] has as its target T5, EHF (Homo sapiens, UniProt Q9NZC4 1-300).
T5 sequence: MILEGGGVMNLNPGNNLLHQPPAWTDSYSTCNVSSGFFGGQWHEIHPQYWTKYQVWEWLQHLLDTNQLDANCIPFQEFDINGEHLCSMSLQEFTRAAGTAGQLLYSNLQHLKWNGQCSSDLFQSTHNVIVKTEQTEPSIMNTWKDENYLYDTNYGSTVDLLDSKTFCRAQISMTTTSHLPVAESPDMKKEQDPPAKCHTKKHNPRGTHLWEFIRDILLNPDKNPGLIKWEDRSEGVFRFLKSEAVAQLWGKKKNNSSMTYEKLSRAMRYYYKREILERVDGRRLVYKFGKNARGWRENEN
Conditions: protein: recombinant; tags: N-terminal GST; dsDNA, one strand shown. In a few lines: as §1

For assay [7], the target named is SPI1 (Homo sapiens, UniProt P17947 1-270). Conditions: protein: recombinant; tags: N-terminal GST; dsDNA, one strand shown. A digest of the protocol: as §1
Assay [8] concerns the target SPIB (Homo sapiens, UniProt Q01892 1-262). Conditions: protein: recombinant; tags: N-terminal GST; dsDNA, one strand shown. A digest of the protocol:
as §1

Assay [9] deals with T6, ELK3 (Homo sapiens, UniProt P41970 1-407).
T6 sequence: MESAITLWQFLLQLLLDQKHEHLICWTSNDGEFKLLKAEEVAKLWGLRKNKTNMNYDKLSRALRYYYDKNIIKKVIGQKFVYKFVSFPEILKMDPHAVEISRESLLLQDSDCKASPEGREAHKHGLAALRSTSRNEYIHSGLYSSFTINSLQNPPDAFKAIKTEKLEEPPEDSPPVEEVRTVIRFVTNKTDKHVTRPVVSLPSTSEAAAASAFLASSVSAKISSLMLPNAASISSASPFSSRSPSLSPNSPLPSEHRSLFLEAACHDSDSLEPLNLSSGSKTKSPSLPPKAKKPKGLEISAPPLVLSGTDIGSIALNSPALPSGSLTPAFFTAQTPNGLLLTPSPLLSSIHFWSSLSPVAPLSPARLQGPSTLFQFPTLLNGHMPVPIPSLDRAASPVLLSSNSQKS
Conditions: protein: recombinant; tags: N-terminal GST; dsDNA, one strand shown. A digest of the protocol:
as §1

Assay [10] concerns the target T7, FEV (Homo sapiens, UniProt Q99581 1-238).
T7 sequence: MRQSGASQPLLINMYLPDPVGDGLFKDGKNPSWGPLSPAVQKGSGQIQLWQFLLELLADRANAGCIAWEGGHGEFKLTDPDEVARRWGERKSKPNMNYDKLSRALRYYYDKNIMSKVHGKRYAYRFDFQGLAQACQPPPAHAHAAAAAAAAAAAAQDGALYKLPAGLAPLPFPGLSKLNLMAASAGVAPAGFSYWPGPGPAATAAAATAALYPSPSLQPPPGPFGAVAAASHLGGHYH
To be noted: protein: recombinant; tags: N-terminal GST; dsDNA, one strand shown. A digest of the protocol: as §1

For assay [11], the target named is ETV5 (Homo sapiens, UniProt P41161 1-510). Conditions: protein: recombinant; tags: N-terminal GST; dsDNA, one strand shown. A digest of the protocol: as §1
Sequence of ETV5 (P41161 whole entry): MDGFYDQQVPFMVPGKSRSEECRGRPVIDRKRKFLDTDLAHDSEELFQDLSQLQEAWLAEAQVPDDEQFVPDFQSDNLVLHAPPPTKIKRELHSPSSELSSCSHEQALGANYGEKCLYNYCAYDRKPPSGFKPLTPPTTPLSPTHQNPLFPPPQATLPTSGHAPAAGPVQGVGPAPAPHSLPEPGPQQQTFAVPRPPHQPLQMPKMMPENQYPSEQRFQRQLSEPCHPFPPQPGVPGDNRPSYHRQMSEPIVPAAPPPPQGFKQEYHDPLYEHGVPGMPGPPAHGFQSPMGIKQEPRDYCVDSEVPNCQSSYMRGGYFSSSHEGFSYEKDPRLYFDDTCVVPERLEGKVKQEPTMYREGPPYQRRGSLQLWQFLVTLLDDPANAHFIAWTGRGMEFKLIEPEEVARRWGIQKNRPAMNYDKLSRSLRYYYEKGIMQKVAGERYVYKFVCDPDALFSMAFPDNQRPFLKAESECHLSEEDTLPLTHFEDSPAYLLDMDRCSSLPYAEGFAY
The target of assay [12] is HSF1 (Homo sapiens, UniProt Q00613 1-529). To be noted: protein: recombinant; tags: N-terminal GST; chain copies: 3; dsDNA, one strand shown. In a few lines:
as §1

The target in assay [13] is T8, SPIC (Homo sapiens, UniProt Q8N5J4 1-248).
T8 sequence: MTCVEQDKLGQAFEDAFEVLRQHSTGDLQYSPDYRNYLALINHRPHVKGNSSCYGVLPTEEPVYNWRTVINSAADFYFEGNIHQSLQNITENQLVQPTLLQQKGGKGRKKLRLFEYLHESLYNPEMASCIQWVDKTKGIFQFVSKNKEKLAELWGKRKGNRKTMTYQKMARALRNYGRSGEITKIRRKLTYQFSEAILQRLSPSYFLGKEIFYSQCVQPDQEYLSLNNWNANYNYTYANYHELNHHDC
Conditions: protein: recombinant; tags: N-terminal GST; dsDNA, one strand shown. In a few lines: as §1

Assay [14] deals with ELF4 (Homo sapiens, UniProt Q99607 1-663). Conditions: protein: recombinant; tags: N-terminal GST; dsDNA, one strand shown. A digest of the protocol:
as §1

Assay [15] deals with T9, ELK4 (Homo sapiens, UniProt P28324-2 1-405).
T9 sequence: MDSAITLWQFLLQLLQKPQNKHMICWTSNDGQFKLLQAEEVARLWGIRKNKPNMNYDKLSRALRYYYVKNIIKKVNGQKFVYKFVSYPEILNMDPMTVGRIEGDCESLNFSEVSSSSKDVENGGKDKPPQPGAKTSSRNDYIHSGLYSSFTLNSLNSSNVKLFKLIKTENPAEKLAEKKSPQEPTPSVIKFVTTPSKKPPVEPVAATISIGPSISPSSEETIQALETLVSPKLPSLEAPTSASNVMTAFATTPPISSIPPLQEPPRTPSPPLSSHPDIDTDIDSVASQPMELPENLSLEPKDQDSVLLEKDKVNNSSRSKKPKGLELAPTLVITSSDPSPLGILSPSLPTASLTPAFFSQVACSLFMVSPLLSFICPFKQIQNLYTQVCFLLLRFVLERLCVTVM
Conditions: protein: recombinant; tags: N-terminal GST; dsDNA, one strand shown. In a few lines: as §1

In assay [16] the target is T10, ELF3 (Homo sapiens, UniProt P78545 1-371).
T10 sequence: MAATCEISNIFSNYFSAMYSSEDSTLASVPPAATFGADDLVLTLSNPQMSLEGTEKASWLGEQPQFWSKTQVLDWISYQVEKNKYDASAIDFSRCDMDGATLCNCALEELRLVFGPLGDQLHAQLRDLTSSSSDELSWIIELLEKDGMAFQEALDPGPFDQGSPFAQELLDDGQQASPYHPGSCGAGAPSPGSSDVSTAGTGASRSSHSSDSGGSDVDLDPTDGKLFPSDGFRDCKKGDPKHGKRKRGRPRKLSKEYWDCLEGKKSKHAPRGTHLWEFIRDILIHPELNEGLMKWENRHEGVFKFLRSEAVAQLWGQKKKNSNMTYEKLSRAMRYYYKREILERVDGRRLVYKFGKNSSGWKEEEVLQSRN
Conditions: protein: recombinant; tags: N-terminal GST; dsDNA, one strand shown. In a few lines:
as §1

Assay [17] addresses ETV1 (Homo sapiens, UniProt P50549 1-477). Conditions: protein: recombinant; tags: N-terminal GST; dsDNA, one strand shown. In a few lines: as §1

Sequence of ETV1 (P50549 whole entry): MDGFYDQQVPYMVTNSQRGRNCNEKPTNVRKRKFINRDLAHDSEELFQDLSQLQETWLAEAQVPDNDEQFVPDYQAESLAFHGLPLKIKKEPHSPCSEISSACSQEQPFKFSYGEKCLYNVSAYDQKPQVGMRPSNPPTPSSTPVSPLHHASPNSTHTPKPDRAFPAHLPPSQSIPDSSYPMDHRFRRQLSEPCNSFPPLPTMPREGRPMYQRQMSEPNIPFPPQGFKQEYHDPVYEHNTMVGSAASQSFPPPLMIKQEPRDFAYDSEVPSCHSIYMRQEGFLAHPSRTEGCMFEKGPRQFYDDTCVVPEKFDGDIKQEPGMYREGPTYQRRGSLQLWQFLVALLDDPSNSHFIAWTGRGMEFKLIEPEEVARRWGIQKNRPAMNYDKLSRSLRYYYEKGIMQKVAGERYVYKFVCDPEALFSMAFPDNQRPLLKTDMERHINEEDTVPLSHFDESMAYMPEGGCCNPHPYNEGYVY
Sequence of ELF4 (Q99607 whole entry): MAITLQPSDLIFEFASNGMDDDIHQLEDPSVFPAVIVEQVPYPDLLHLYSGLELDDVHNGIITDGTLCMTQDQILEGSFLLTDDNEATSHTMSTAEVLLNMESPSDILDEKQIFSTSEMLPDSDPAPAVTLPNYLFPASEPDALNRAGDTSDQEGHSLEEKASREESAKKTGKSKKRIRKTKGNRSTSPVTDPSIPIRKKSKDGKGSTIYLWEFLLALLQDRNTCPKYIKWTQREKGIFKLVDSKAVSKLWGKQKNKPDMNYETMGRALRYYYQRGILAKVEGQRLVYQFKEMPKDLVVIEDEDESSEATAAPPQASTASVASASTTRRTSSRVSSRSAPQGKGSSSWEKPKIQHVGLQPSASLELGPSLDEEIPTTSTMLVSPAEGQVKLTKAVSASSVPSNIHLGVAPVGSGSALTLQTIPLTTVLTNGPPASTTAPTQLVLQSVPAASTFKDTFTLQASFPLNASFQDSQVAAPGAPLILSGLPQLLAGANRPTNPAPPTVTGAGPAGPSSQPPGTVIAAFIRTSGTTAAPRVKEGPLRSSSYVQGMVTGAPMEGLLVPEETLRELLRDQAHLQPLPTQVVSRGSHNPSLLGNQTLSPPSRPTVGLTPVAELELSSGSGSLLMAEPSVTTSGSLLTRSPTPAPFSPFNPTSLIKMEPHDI
Sequence of ELF1 (P32519 whole entry): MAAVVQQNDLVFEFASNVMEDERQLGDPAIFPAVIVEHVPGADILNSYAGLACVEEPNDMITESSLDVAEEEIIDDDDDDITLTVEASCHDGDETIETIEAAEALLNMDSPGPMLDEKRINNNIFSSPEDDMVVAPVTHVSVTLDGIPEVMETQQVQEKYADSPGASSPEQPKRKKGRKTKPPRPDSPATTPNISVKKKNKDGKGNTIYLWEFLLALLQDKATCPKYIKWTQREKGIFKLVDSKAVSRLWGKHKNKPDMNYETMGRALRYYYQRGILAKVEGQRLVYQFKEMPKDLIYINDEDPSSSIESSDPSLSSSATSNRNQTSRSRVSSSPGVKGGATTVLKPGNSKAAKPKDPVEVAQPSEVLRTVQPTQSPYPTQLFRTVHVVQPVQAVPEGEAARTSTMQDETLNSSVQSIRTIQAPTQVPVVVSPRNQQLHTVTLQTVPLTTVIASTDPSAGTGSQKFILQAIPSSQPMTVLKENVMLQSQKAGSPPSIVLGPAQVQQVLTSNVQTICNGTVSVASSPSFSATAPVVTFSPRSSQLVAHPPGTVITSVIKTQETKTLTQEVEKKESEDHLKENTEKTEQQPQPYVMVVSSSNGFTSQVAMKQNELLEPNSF
Sequence of HSF1 (Q00613 whole entry): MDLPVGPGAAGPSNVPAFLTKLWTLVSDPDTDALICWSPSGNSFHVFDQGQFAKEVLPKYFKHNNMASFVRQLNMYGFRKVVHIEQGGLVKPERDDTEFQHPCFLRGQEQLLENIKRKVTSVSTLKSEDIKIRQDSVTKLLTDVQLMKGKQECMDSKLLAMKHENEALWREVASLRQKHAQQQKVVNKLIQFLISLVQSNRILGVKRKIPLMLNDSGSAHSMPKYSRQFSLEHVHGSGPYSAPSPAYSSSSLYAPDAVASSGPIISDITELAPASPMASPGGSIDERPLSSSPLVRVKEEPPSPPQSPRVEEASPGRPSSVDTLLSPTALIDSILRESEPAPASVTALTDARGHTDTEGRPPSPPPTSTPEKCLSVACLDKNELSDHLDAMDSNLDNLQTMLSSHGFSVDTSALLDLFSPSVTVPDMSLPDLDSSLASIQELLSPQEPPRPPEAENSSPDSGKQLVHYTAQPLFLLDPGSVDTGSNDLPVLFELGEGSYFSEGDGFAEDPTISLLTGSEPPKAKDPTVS
Sequence of SPIB (Q01892 whole entry): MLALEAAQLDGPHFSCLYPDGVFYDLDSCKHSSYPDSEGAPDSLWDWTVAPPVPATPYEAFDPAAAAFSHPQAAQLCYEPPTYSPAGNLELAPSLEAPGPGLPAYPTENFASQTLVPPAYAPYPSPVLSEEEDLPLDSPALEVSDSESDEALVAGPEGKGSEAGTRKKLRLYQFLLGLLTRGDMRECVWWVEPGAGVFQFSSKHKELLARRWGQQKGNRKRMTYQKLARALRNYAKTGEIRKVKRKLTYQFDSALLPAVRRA

Regarding GTGCTA, the binding signal in [1] was 1.11 fold enrichment (6-mer frequency, TF over GST control); in [2] it was 1.09 fold enrichment (6-mer frequency, TF over GST control); in assay [3], 1.04 fold enrichment (6-mer frequency, TF over GST control); in assay [4], 1.09 fold enrichment (6-mer frequency, TF over GST control); in assay [5], 1.12 fold enrichment (6-mer frequency, TF over GST control); in assay [6], 1.03 fold enrichment (6-mer frequency, TF over GST control). Moreover, the binding signal in assay [7] is 1.25 fold enrichment (6-mer frequency, TF over GST control); in assay [8], 1.1 fold enrichment (6-mer frequency, TF over GST control); in assay [9] it was 1.14 fold enrichment (6-mer frequency, TF over GST control); in assay [10], 1.11 fold enrichment (6-mer frequency, TF over GST control); in [11], 1.16 fold enrichment (6-mer frequency, TF over GST control); in [12], 1.07 fold enrichment (6-mer frequency, TF over GST control). Moreover, the binding signal is 1.17 fold enrichment (6-mer frequency, TF over GST control) in [13]; 1.07 fold enrichment (6-mer frequency, TF over GST control) in [14]; 1.08 fold enrichment (6-mer frequency, TF over GST control) in assay [15]; 1.12 fold enrichment (6-mer frequency, TF over GST control) in assay [16]; 1.1 fold enrichment (6-mer frequency, TF over GST control) in [17].
